# Measurements taken from the supplement of paper PMC10981050.
# “And” between values parts separate entries of the source, which are not always exact repeats. Equal values may be shown once. Where a name gives a salt, the structure may show the parent alone.
# Experiments:
# Test in all cases: cell viability relative to vehicle control; higher = less cytotoxic
# Conditions in all cases: 10 µM
# K562 = tested on: K562
# How it was run: (§1)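 Screening covered the Selleck bioactive, kinase and epigenetic probe libraries, less identity-inconsistent compounds, on CRISPR-edited mutant clones and isogenic wild-type clones of four leukaemia lines. Cells, at 2000 per well in 50 µL medium, received a single 10 µM acoustically dispensed dose. After 48 h the supernatant was removed and CellTiter-Glo luminescence was read. Viability was analysed in Genedata Screener as percent of the on-plate vehicle control.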
# MARIMO = tested on: MARIMO
# How it was run: as §1
# MOLM14 = tested on: MOLM14
# How it was run: as §1
# OCI-AML2 = tested on: OCI-AML2
# How it was run: as §1
SMILES,cell viability (K562; SRSF2 genotype: SRSF2 P95H/wt),cell viability (K562; SRSF2 genotype: SRSF2 wt/wt) [%],cell viability (MARIMO; SRSF2 genotype: SRSF2 P95H/wt) [%],cell viability (MARIMO; SRSF2 genotype: SRSF2 wt/wt) [%],cell viability (MOLM14; SRSF2 genotype: SRSF2 P95H/wt) [%],cell viability (MOLM14; SRSF2 genotype: SRSF2 wt/wt) [%],cell viability (OCI-AML2; SRSF2 genotype: P95H/wt) [%],cell viability (OCI-AML2; SRSF2 genotype: wt/wt) [%]
Nc1nccc(Oc2ccc(NC(=O)c3c[nH]cc(-c4ccc(F)cc4)c3=O)cc2F)c1Cl,76.3% and 90.6%,80.8,96.2,110,19.9,14.8,41.8,43.6
O=C(O)Cc1ccc2c(c1)C(=O)c1ccccc1CO2 [Isoxepac],104%,105,106,105,100,105,105,105
CC1(C)C=C(CN2C/C(=C\c3ccc(F)cc3)C(=O)/C(=C/c3ccc(F)cc3)C2)C(C)(C)N1O,1.83% and 3.61%,1.04,0.52,1.15,0.27,0.28,0.24,0.32
CCn1nc(C2CCN(C(=O)CCO)CC2)nc1-c1cnc(N)c(-c2nnc(C(C)(C)C)o2)n1,97.5% and 109%,104,57.5,50.7,38.2,50.8,21.3,34.6
Cc1ccc(S(=O)(=O)Nc2nc3ccccc3nc2Nc2ccc3nsnc3c2)cc1 [XL147 analogue],95.3% and 101%,105,97.6,104,99.2,98.7,101,94.5
CC(C)(Cc1ccc2ccccc2c1)NC[C@@H](O)COc1cccc(Cl)c1C#N,10.7% and 3.37%,1.65,26.8,25.5,8.56,2.3,0.55,1.15
CCc1nc(C(N)=O)c(Nc2ccc(N3CCC(N4CCN(C)CC4)CC3)c(OC)c2)nc1NC1CCOCC1 [Gilteritinib (ASP2215)],89% and 85.7%,91.4,40.9,40.6,4.58,8.89,14.3,21.3
Cc1cc(CN2CCN(c3c(Br)cnc4nc(-c5ccc(N6CCN(C)CC6)cc5)[nH]c34)CC2)no1,19.6% and 18.5%,24.2,88.8,87,0.57,0.62,6.22,1.52
CCCCCCCCc1ccc(CCC(N)(CO)CO)cc1 [Fingolimod (FTY720) HCl],0.63%,0.58,0.4,0.42,0.4,0.39,0.36,0.44
CC(=O)O[C@H]1C[C@@H]2CC[C@@H]3[C@H](CC[C@@]4(C)[C@H]3C[C@H]([N+]3(C)CCCCC3)[C@@H]4OC(C)=O)[C@@]2(C)C[C@@H]1N1CCCCC1 [Vecuronium Bromide],101% and 109%,109,105,103,99.8,101,111,109
C=C[C@H]1CN2CC[C@H]1C[C@H]2[C@H](O)c1ccnc2ccc(OC)cc12 [Quinine hydrochloride dihydrate],90.8% and 92.7%,88,87.7,86.5,79.7,93.2,88.9,84.9
CO[C@H]1O[C@@H]2O[C@@]3(C)CC[C@H]4[C@H](C)CC[C@@H]([C@H]1C)[C@@]24OO3 [Artemether],84.4% and 83.7%,80.4,81,90.5,85.6,90.1,86.3,86.6
COC(=O)[C@H](c1ccccc1Cl)N1CCc2sccc2C1 [Clopidogrel (Plavix)],98.2% and 98.5%,94.4,78.9,101,94.1,96.9,85.4,93.4
N#Cc1ccc(-c2csc(NN=C3CCCC3)n2)cc1 [Remodelin],76.6% and 86.8%,87.6,66.9,62.1,92.3,99.4,61,72.3
CCCCCCCCCCCCCCCCCC(=O)O [Stearic acid],107% and 111%,107,107,109,105,108,96.4,103
O=C1O[C@H]2[C@@H]3OC(=O)c4cc(O)c(O)c(O)c4-c4c(cc(O)c(O)c4O)C(=O)OC[C@H]2O[C@@H](OC(=O)c2cc(O)c(O)c(O)c2)[C@@H]3OC(=O)c2cc(O)c(O)c3c2[C@@H]2C1=CC(=O)[C@](O)(O3)C2(O)O [Geraniin],94.9% and 95.9%,103,97.3,86,106,97.7,96.1,92.1
CCCCC(=O)O[C@]1(C(=O)CO)[C@@H](C)C[C@H]2[C@@H]3CCC4=CC(=O)C=C[C@]4(C)[C@@]3(F)[C@@H](O)C[C@@]21C [Betamethasone valerate (Betnovate)],94.9% and 101%,94.8,96.9,110,90.8,93.7,94.5,116
Oc1ccc(-c2nc(-c3ccc(F)cc3)c(-c3ccncc3)[nH]2)cc1,89.5% and 96.2%,93.5,101,113,97.9,97.3,99.7,106
COc1ccc(C(=O)CC(=O)c2ccc(C(C)(C)C)cc2)cc1 [Avobenzone (Parsol 1789)],87.3% and 92.5%,91.8,77.2,92.6,87.6,98.9,61.2,76.8
NC(C=O)C(O)C(O)C(O)CO (stereo not given) [Glucosamine sulfate],99.5% and 102%,100,101,105,104,108,104,104

SMILES,cell viability (K562; SRSF2 genotype: SRSF2 P95H/wt),cell viability (K562; SRSF2 genotype: SRSF2 wt/wt) [%],cell viability (MARIMO; SRSF2 genotype: SRSF2 P95H/wt) [%],cell viability (MARIMO; SRSF2 genotype: SRSF2 wt/wt) [%],cell viability (MOLM14; SRSF2 genotype: SRSF2 P95H/wt) [%],cell viability (MOLM14; SRSF2 genotype: SRSF2 wt/wt) [%],cell viability (OCI-AML2; SRSF2 genotype: P95H/wt) [%],cell viability (OCI-AML2; SRSF2 genotype: wt/wt) [%]
CCOC(=O)C1=C(C)NC(=S)NC1c1cccc(O)c1 (stereo not given) [Monastrol],106% and 97.8%,103,103,99.4,105,103,101,102
COc1nc(N)nc2c1ncn2[C@@H]1O[C@H](CO)[C@@H](O)[C@@H]1O [Nelarabine (Arranon)],98.2% and 96.9%,99.6,95.5,91.2,90.7,93.5,94.7,94.5
C[C@H](NC(=O)CCC(F)(F)F)C(=O)N[C@@H]1C(=O)N(CCO)c2ncccc2-c2ccccc21,103% and 104%,95.9,97.4,108,109,103,89.4,99.8
C#CCN[C@@H]1CCc2ccccc21 [Rasagiline mesylate],98% and 105%,101,105,106,99.4,104,108,107
O=C(NC(NC(=S)Nc1ccc(F)c([N+](=O)[O-])c1)C(Cl)(Cl)Cl)C(c1ccccc1)c1ccccc1 (stereo not given),6.8% and 10.6%,17.6,35.5,30.2,1.5,4.68,1.61,4.06
Nc1c(CC(=O)O)cccc1C(=O)c1ccc(Br)cc1 [Bromfenac Sodium],106% and 105%,97.3,105,98.3,102,102,107,104
CC1(C)CC[C@]2(C)CC[C@]3(C)C(=CC[C@@H]4[C@@]5(C)CC[C@@H](O)[C@](C)(C(=O)O)[C@@H]5CC[C@]43C)[C@@H]2C1,97.6% and 95.5%,97.8,97.8,108,102,103,94.4,96.1
COc1ccnc(C[S+]([O-])c2nc3cc(-n4cccc4)ccc3[nH]2)c1C (stereo not given) [Ilaprazole],90.7% and 95.4%,92.4,87.3,105,99.9,101,82.5,97.3
Cc1cccc(-c2[nH]c(C(C)(C)C)nc2-c2ccc3nccnc3c2)n1,111% and 95.8%,99.7,108,105,105,101,108,115
O=[N+]([O-])c1ccc(Nc2ccccc2-c2ccccc2)c2nonc12,104% and 97.4%,95.7,96.7,109,94.2,95.2,103,107
CC(=O)O[C@]1(C(C)=O)CC[C@H]2[C@@H]3C=C(Cl)C4=CC(=O)[C@@H]5C[C@@H]5[C@]4(C)[C@H]3CC[C@@]21C [Cyproterone acetate],87.2% and 85.8%,84.7,66.1,71.6,86.2,93.3,75,77.4
NCCCC[C@@H]1NC(=O)[C@@H](Cc2ccc(O)cc2)NC(=O)[C@H](CC(=O)O)NC(=O)CNC(=O)[C@H](CCCN=C(N)N)NC1=O [Cyclo(RGDyK)],93.8% and 88.5%,89.8,92.8,96.9,91.3,90.9,94.8,93.9
O=C(O)C(O)Cc1ccc(O)c(O)c1 (stereo not given) [Sodium Danshensu],98.7% and 92.4%,95.5,95.5,107,96.4,98.8,93.7,104
COc1cc(NS(=O)(=O)c2ccc(N)cc2)nc(OC)n1 [Sulphadimethoxine],95.8% and 87.4%,95.9,91.3,98,96.7,91.5,90.4,91.4
CCNC(=O)CCC/C=C\C[C@@H]1[C@@H](/C=C/[C@@H](O)CCc2ccccc2)[C@H](O)C[C@@H]1O [Bimatoprost],99.5% and 99.1%,96.8,95.4,98.3,98.4,98.3,105,98.8
CCCN(CCC)CCc1cccc2c1CC(=O)N2 [Ropinirole HCl],98.9% and 97.5%,95.9,103,100,103,102,100,89.4
C[C@@H](C(=O)Nc1ccc(Cl)cc1)C1CCC(c2ccnc3ccc(F)cc23)CC1 (stereo not given in full),77% and 77.9%,69.6,81,70.5,61.9,76.4,56.8,54.5
CC(=O)NC[C@H]1CN(c2ccc(N3CCOCC3)c(F)c2)C(=O)O1 [Linezolid (Zyvox)],81.9% and 81.7%,84.3,85,92.5,88.3,85.5,81.4,86.7
Cc1nccn1CC1CCc2c(c3ccccc3n2C)C1=O (stereo not given) [Ondansetron hydrochloride (Zofran)],96.1% and 89.4%,93.8,88.4,95.6,102,98.9,95.5,101
Cc1ncc(CCCN(C)C)cc1Nc1ncc2c(n1)-c1ccc(C(F)(F)F)cc1NC(=S)C2,46.2% and 57.9%,54.3,49.5,44.5,18.3,8.47,16.3,21.1
